# Compounds with a hit are over-represented: about 6.3% of the library has one in this group of screens.
# MPTP block: mitochondrial permeability transition pore inhibitors, primary screen, biochemical, isolated mouse mitochondria, absorbance; hit rate 1.4% among 360,000; Ca2+ swelling absorbance, 30 min; inhibition, % at 10 µM; AID 602449, 2012;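 active = inhibition of 50% or more, scaled per plate between neutral and stimulator controls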
# tim23-1 inh: growth inhibitors of tim23-1 mutant yeast, primary screen, luminescence, uHTS | S. cerevisiae tim23-1 growth, BacTiter-Glo luminescence, 24 h | inhibition, % at 20 µM | hit rate 1.3% among 330,000 | AID 463212, 2010;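 active = growth inhibition of the mutant yeast at or above 50%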;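 also: temperature-sensitive mutant grown at 25 °C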
# Mdm2 MdmX PPI: inhibitors of human Mdm2-MdmX association, primary screen, cell-based, luminescence, split luciferase, SaOS-2, uHTS; Protein Mdm4 (Homo sapiens) + E3 ubiquitin-protein ligase Mdm2 (Homo sapiens), …; SaOS-2 split-luciferase Mdm2/MdmX complementation; inhibition, % at 8 µM; hit rate 3% among 330,000; AID 485346, 2010;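 active = inhibition of at least 50% at 8 µM in the primary screen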
# TIM10 inh: growth inhibitors of isogenic TIM10 control yeast, primary screen, counter-screen for tim10-1 yeast inhibitor project, luminescence, uHTS; inhibition, % at 10 µM; hit rate 1.4% among 330,000; S. cerevisiae TIM10 strain growth, BacTiter-Glo luminescence, 24 h; AID 463195, 2010;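 active = inhibition of 40% or more at the single tested concentration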;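 also: wild-type TIM10 isogenic control strain grown at permissive 25 °C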
# tim10-1 inh: growth inhibitors of tim10-1 mutant yeast, primary screen, luminescence, uHTS; hit rate 2.2% among 330,000; S. cerevisiae tim10-1 ts strain growth, BacTiter-Glo, 24 h; inhibition, % at 20 µM; AID 463190, 2010;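 active = inhibition of at least 40%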;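 also: mutant grown at 25 °C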
# Mdm2 MdmX conf: Mdm2-MdmX complex disruptors, retested hits, confirmation, luminescence, single concentration; hit rate 55% among 10,000; inhibition, % at 8 µM; Mdm2-MdmX binding, luminescent assay; shares compounds with Mdm2 MdmX PPI; in the data active = inhibition above about 40%
# Full FLuc ctr: full-length luciferase signal inhibition, confirmation, counter-screen for Mdm2/MdmX interaction inhibitor project, cell-based, single concentration, SaOS-2; SaOS-2 full-length luciferase counterscreen, luminescence; shares compounds with Mdm2 MdmX PPI; inhibition, % at 8 µM; hit rate 77% among 6,200;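 active = mean inhibition at 8 µM reaching about 37%, which flags the compound as non-specific, limit read from the data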;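 also: p53-null SaOS-2 cells with luciferase driven by a doxycycline-inducible promoter; compound on cells about two nights before reading with doxycycline added after day one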
# A number is an active result; - = inactive; . = not tested or not shown.
SMILES,MPTP block,tim23-1 inh,Mdm2 MdmX PPI,TIM10 inh,tim10-1 inh,Mdm2 MdmX conf,Full FLuc ctr
OCCN(Cc1cccnc1)Cc1ccccn1,-,.,.,.,.,.,.
C=CCC[C@H](Cc1ccc(F)cc1)C(=O)OC[C@@H](Cc1c[nH]c2ccccc12)NC(=O)[C@H](CC=C)CC(=O)N(CCO)Cc1ccccc1,-,-,94,-,-,-,.
COc1ccc(/C(N)=N/OC(=O)CCc2ccccc2)cc1,-,-,-,-,-,.,.
Cc1cc(C(=O)CSc2nc(N)cc(=O)[nH]2)c(C)n1CC1CCCO1 (centres undefined),-,-,-,-,-,.,.
C=CCC[C@H](Cc1ccc(F)cc1)C(=O)OC[C@@H](Cc1c[nH]c2ccccc12)NC(=O)[C@H](CC=C)CC(=O)NCCO,-,-,-,-,-,.,.
CCCCNC(=O)c1nc(C2CCNCC2)oc1-c1cccc(C(F)(F)F)c1,-,.,.,.,.,.,.
Cc1ccc(S(=O)(=O)NCc2ccccn2)c(C)c1C,-,-,-,-,-,.,.
COc1ccc(C(=O)c2[nH]c(N)c(C(=O)NCCc3c[nH]c4ccccc34)c2-c2ccc(OC)c(OC)c2)cc1,-,.,.,.,.,.,.
CCOC(=O)C1=C(C)N=C2SCCC(=O)N2[C@@H]1/C=C/c1ccccc1,-,-,-,-,-,.,.
Oc1ccccc1-c1nnc(SCCN2CCOCC2)n1Cc1ccccc1,-,-,69,-,-,-,.
O=c1[nH]c(CN2CCN(c3ccccc3)CC2)nc2scc(-c3ccccc3)c12,-,-,72,-,-,73,54
COC(=O)C[C@@H]1C=C[C@@H](NS(=O)(=O)c2ccc(OC)cc2)[C@@H](CO)O1,-,.,.,.,.,.,.
COc1cc(CCC(=O)Nc2c(C(=O)N3CCN(c4ccccc4)CC3)oc3ccccc23)on1,-,-,-,-,-,.,.
Cn1c(=O)c(C(=O)COC(=O)c2cc(C(F)(F)F)nc3c(C(F)(F)F)cccc23)c(N)n(CC2CC2)c1=O,.,-,77,-,-,-,.
O=C1CC(/C=C/c2ccccc2)=Nc2ccccc2N1,-,-,-,-,-,.,.
O=C(c1cc(-c2ccccc2)on1)N(Cc1cccnc1)C(c1ccccn1)c1nc2ccccc2[nH]1 (centres undefined),-,.,.,.,.,.,.
Cc1cccn2c(=O)c3cc(C(=O)NC4CCCC4)n(C)c3nc12,-,-,51,-,-,51,67
COc1ccc(-n2ncc(Cl)c(Cl)c2=O)cc1,-,-,100,-,-,99,52
Cc1ccc2nc(SCC(=O)Nc3ccccc3N3CCOCC3)c(C#N)cc2c1,-,-,-,-,-,.,.
O=S1(=O)c2ccc(Br)cc2N2CCC[C@H]2CN1Cc1ccccc1,-,-,51.8,-,-,51.1,37.1
COc1ccc(NS(=O)(=O)c2cc(OC)ccc2NC(=O)c2cc(C)oc2C)cc1,-,-,51.5,-,-,60.6,48.5
Cc1noc(-c2ccccc2)c1NC(=O)Nc1ccc2nc([C@H]3C[C@H](O)[C@@H](CO)O3)[nH]c2c1,-,.,.,.,.,.,.
CCOC(=O)C1(C)CCN1C(=O)c1cccc(Cl)c1 (centres undefined),-,.,.,.,.,.,.
CCN(CC(=O)Nc1c(F)cccc1F)C(=O)C1CCCO1 (centres undefined),-,.,.,.,.,.,.
Nc1ccc(C(=O)OCCCc2nc3cc4ccccc4cc3[nH]2)cc1,-,-,65,-,-,-,94
SMILES,MPTP block,tim23-1 inh,Mdm2 MdmX PPI,TIM10 inh,tim10-1 inh,Mdm2 MdmX conf,Full FLuc ctr
Cc1ccc(NC(=O)COc2coc(CN3CCc4ccccc43)cc2=O)cc1Cl,-,-,62,-,-,-,.
Cc1cc(C)cc(C(=O)Nc2ccc(NC(=O)Cc3ccccc3)cc2)c1,-,-,52.5,-,-,-,.
CSc1c(CC(=O)Nc2ccccc2Cl)n(Cc2ccccc2)c2ccccc12,-,-,58,-,-,-,.
FC(F)(F)c1cc(-c2ccccc2)nc(-n2cc(Cl)cn2)n1,-,-,-,-,-,.,.
O=c1cc(CN2CCCC2)c2c(ccc3ccccc32)o1,-,.,.,.,.,.,.
COc1cc(OC)cc(C(=O)NC(=S)NNC(=O)c2cnccn2)c1,-,-,59.6,-,-,-,.
CCOC(=O)c1cc2c(N)c(C(=O)c3cc(C#N)c(SC)nc3C)sc2nc1C,-,-,50,-,-,-,.
Cc1ccc(-c2nnc(CSc3nnc(COc4cccc5ccccc45)n3-c3ccccc3)o2)cc1,-,-,63,-,-,-,.
COc1cc2nc(SCC(N)=O)n(CCC3=CCCCC3)c(=O)c2cc1OC,-,-,80,-,-,-,.
COc1cc2c(cc1OC)C(c1ccccc1)N(C(=O)CCl)CC2 (centres undefined),-,-,100,-,-,-,.
CCOC(=O)C1CCCN1C(=O)C1(NC(C)=O)CCCC1 (centres undefined),-,.,.,.,.,.,.
COc1ccc(/C=N/Nc2nnc(-c3ccccc3)c(=O)[nH]2)cc1,-,-,76,-,-,-,.
COc1ccc2c(c1)N(C)/C(=C/c1cccc[n+]1C)S2,-,-,72,-,-,-,64
O=C(N/N=C/c1ccc(Sc2nc3ccccc3s2)c([N+](=O)[O-])c1)c1ccccn1,-,-,73.6,-,-,52.5,55.3
COCC(=O)N/N=C\c1cccc(OC)c1OC/C=C/c1ccccc1,-,-,54.9,-,-,-,.
Cc1ccc(-c2cc(C(=O)N3CC4(C)CC3CC(C)(C)C4)no2)cc1 (centres undefined),-,-,-,-,-,.,.
CCOc1ccc(-n2nnc3c(=O)n(CC(=O)Nc4cc(C)on4)cnc32)cc1,-,-,56,-,-,-,.
COc1ccccc1S(=O)(=O)N(C)C[C@H]1OCc2cnnn2CCCC(=O)N([C@@H](C)CO)C[C@@H]1C,-,.,.,.,.,.,.
Cn1nnnc1Sc1ncnc2scc(-c3cccc4ccccc34)c12,-,-,97,-,-,55,-
COC(=O)C1CCC(=O)N1C(c1ccc(OC)cc1)c1cc(OC)c(OC)c(OC)c1 (centres undefined),-,.,.,.,.,.,.
COc1cc2c(cc1NC(=O)c1cccnc1)oc1ccccc12,-,-,-,-,-,.,.

# Assay outcomes (PubChem BioAssay)
